# PubChem BioAssay AID720650 (Broad Institute, 2013)
# Active and inactive are the calls of the source. How the calls were made is not given here.
# Assay: Biochemical counterscreen for C difficile toxins, absence of UDPG, inhibitor dose response (AID 720650)
# Conditions: series mostly up to 19.5 µM
row,Compound,AC50
1,O=S(=O)(NC1CCCCCCC1)c1ccc(F)cc1,inactive
2,Oc1ccc(/C=N/N2CCN(c3ccccn3)CC2)cc1,15 µM (active)
3,COC(=O)C1=C(c2ccc(OCc3ccccc3)cc2)C[C@@H]2CC[C@H]1N2C(=O)NCCCc1ccccc1,inactive
4,O=C(Nc1ccc(O)cc1)/C(=C\c1ccncc1)NC(=O)c1ccccc1,11.8 µM (active)
5,CS(=O)(=O)Nc1cccc(C2=NN(C(=O)c3ccccc3)C(c3cccs3)C2)c1 (stereo not drawn),inactive
6,CCN(C(=O)CN1C(=O)NC2(CCC(C)CC2)C1=O)C1CCCCC1 (stereo not drawn),inactive
7,COc1cc(Cn2nnc3ccccc32)ccc1O,15.8 µM (active)
8,COc1ccc(CNC(=O)C2=CC(c3ccc(C)cc3)=NS(=O)(=O)N2C)cc1,inactive
9,O=C(NN=Cc1cc(Br)c(O)c(Br)c1)c1ccccc1NS(=O)(=O)c1cccs1,inactive
10,Cc1ccc(-c2csc(NC(=O)/C=C/c3ccco3)c2C(=O)O)cc1,inactive
11,CC(C)NC(=O)N1CC[C@@H]2[C@H]1c1cc(-c3ccccc3)ccc1N(C)[C@H]2CO,5.77 µM (active)
12,C[C@H](CO)N1C[C@H](C)[C@H](CN(C)Cc2ccc(Oc3ccccc3)cc2)Oc2cc(-c3ccncc3)ccc2S1(=O)=O,inactive
13,CNC(=O)C1CCN(S(=O)(=O)c2c(C)noc2/C=C/c2ccc(C)cc2)CC1,inactive
14,COC1=C/C(=C/c2c(N)n3nc(CC(=O)N4CCOCC4)sc3nc2=O)C=CC1=O,inactive
15,Cc1ccc(C(=O)Nc2ccc(N3CCCCC3)cc2)cc1,inactive
16,Cc1ccc(C)c2sc(NC(=O)c3ccc(N4C(=O)CCC4=O)cc3)nc12,inactive
17,COc1cc(Cn2c(-c3ccc(O)c(OC)c3)nc3ccccc32)ccc1O,inactive
18,COc1cccc(C(CNc2ccc(S(=O)(=O)N3CCN(C)CC3)cc2[N+](=O)[O-])N(C)C)c1 (stereo not drawn),inactive
19,COc1ccccc1-n1c(SCC(=O)O)nc2c(sc(=S)n2-c2ccc(C)c(C)c2)c1=O,> 39 µM (inactive)

row,Compound,AC50
1,COCC(=O)N1CC[C@@H]2[C@@H](CO)N(C)c3ccc(-c4ccccc4)cc3[C@@H]21,3.88 µM (active)
2,COCCCNC(=O)C1CCN(S(=O)(=O)c2c(C)noc2/C=C\c2ccc(OC)cc2)CC1,inactive
3,Cc1ccc2c(C)c3ccc4ccccc4c3c[n+]2c1,inactive
4,COc1ccccc1C1NC(=O)NC(C)=C1C(=O)OC1CCCCC1 (stereo not drawn),inactive
5,CCN(C(=O)COC(=O)c1cccnc1SC)C1CCCCC1,inactive
6,COc1ccccc1C(=O)Nc1cccc(Oc2c(F)c(F)c(F)c(F)c2F)c1,> 39 µM (inactive)
7,COc1ccc(C(=O)NC(CC(=O)O)c2cc([N+](=O)[O-])ccc2Cl)c(SC)c1 (stereo not drawn),inactive
8,CN(C)c1ccc(Cl)c(NC(N)=S)c1,19.2 µM (active)
9,O=C1NC(=O)/C(=C/c2ccc(O)cc2)S1,8.69 µM (active)
10,COc1cc(/C=C/C(=O)c2ccc([N+](=O)[O-])o2)ccc1O,inactive
11,O=c1c([N+](=O)[O-])cccn1Cc1ccc(F)cc1Cl,inactive
12,Cc1cccc(/C=C/c2onc(C)c2S(=O)(=O)N2CCC(C(=O)NC(C)(C)C)CC2)c1,inactive
13,C[C@H](CO)N1C[C@H](C)[C@@H](CN(C)C(=O)Nc2ccc(C(F)(F)F)cc2)Oc2c(cccc2N(C)C)C1=O,19 µM (active)
14,CN(C)c1ccc(C(=O)OCC#CCSc2nnc(-c3cccc4ccccc34)o2)cc1,inactive
15,COc1cc(/C=N/NC(=O)CSc2ccccn2)ccc1O,inactive
16,C/C(CCc1ccccc1)=N\NC(=O)C1C2CCCCC21 (stereo not drawn),inactive
17,C=CC[C@@H](CC(=O)N(CCO)Cc1ccccc1)C(=O)NC[C@@H](OC(=O)[C@@H](CC=C)CC(=O)OC(C)(C)C)c1ccccc1,inactive
18,CNC(=O)C1CCN(S(=O)(=O)c2c(C)noc2/C=C/c2cccc(OC)c2)CC1,inactive
19,CC1(C)CCC/C(=C\c2ccccc2)C1=O,inactive
